According to PubChem BioAssay (EPA / NIEHS):
Results filed as inconclusive are left out. The source made the active and inactive calls. How the source made its calls, unless noted: active means hit-call score of the fitted dose curve at least 0.9, where 1 is the maximum; inactive means score below 0.9.

Key:
[1] = read-out: Macrophage colony-stimulating factor (MCSF), CSF1 (gene 1435); assay: BSK_LPS_MCSF: BioMAP Diversity Plus: LPS Assay for Macrophage colony-stimulating factor (MCSF) Biomarker Activity (AID 2283083); conditions: primary human HUVEC with PBMC; actives raise or lower the signal
Summary of the method: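 Bidirectional fit versus DMSO of ELISA-measured M-CSF in co-cultured human umbilical vein endothelial cells and PBMC, sampled 24 h after dosing.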

[2] = read-out: Tissue Factor, F3 (gene 2152); assay: BSK_LPS_TissueFactor: BioMAP Diversity Plus: LPS Assay for Tissue Factor Biomarker Activity (AID 2283084); conditions: primary human HUVEC with PBMC; actives raise or lower the signal
Summary of the method: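 Read-out: CD142 ELISA, 24 h. System: LPS-driven human endothelial/PBMC co-culture. Analysis: up- or down-signal fitted against DMSO.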

[3] = read-out: Tumor necrosis factor (Homo sapiens) (UniProt P01375); assay: BSK_LPS_TNFa: BioMAP Diversity Plus: LPS Assay for Tumour Necrosis Factor alpha (TNFa) Biomarker Activity (AID 2283085); conditions: primary human HUVEC with PBMC; actives raise or lower the signal;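 on AC50: TNFa protein level quantified by ELISA in the co-culture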
Summary of the method: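 TNFa was quantified by ELISA in LPS-activated co-cultures of human endothelial cells and PBMC, 24 h post-dosing. Both increases and decreases versus DMSO were fitted.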

[4] = read-out: Vascular cell adhesion molecule 1 (VCAM1), VCAM1 (gene 7412); assay: BSK_LPS_VCAM1: BioMAP Diversity Plus: LPS Assay for Vascular cell adhesion molecule 1 (VCAM1) Biomarker Activity (AID 2283086); conditions: primary human HUVEC with PBMC; actives raise or lower the signal
Summary of the method: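 VCAM-1 quantified by ELISA in an LPS-activated co-culture of human endothelial cells and peripheral blood mononuclear cells, read 24 h post-treatment. Fitted in both directions versus DMSO; parallel SRB staining flags overt cytotoxicity.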

CD38, CD38 (gene 952) = assay: BSK_SAg_CD38: BioMAP Diversity Plus: SAg Assay for CD38 Biomarker Activity (AID 2283087); conditions: primary human HUVEC with PBMC; actives raise or lower the signal
Summary of the method: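 CD38 quantified by ELISA (fluorescence) in a superantigen-activated endothelial cell–PBMC co-culture at 24 h post-dose. Activity fitted in both directions relative to DMSO; parallel SRB and Alamar Blue cytotoxicity read-outs.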

CD40, CD40 (gene 958) = assay: BSK_SAg_CD40: BioMAP Diversity Plus: SAg Assay for CD40 Biomarker Activity (AID 2283088); conditions: primary human HUVEC with PBMC; actives raise or lower the signal
Summary of the method: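 Endpoint derived by fitting increases or decreases versus DMSO controls. CD40 is detected by fluorescence ELISA in a human vascular co-culture of endothelium and PBMC at 24 h.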

CD69, CD69 (gene 969) = assay: BSK_SAg_CD69: BioMAP Diversity Plus: SAg Assay for CD69 Biomarker Activity (AID 2283089); conditions: primary human HUVEC with PBMC; actives raise or lower the signal;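 on AC50: cell surface CD69 protein quantified by ELISA with fluorescence detection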
Summary of the method: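 Values derive from bidirectional fitting relative to DMSO vehicle. Cells: umbilical vein endothelium plus peripheral blood mononuclear cells, treated 24 h before fluorescent ELISA for CD69.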

[5] = read-out: Monocyte Chemoattractant Protein-1 (MCP1), CCL2 (gene 6347); assay: BSK_SAg_MCP1: BioMAP Diversity Plus: SAg Assay for Monocyte Chemoattractant Protein-1 (MCP1) Biomarker Activity (AID 2283090); conditions: primary human HUVEC with PBMC; actives raise or lower the signal
Summary of the method: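 Values derive from bidirectional fitting of ELISA-measured MCP1 against DMSO controls. Readings were taken 24 h after dosing human vascular endothelial cells co-cultured with peripheral blood mononuclear cells under superantigen stimulation.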

[6] = read-out: E-selectin (Homo sapiens) (UniProt P16581); assay: BSK_SAg_Eselectin: BioMAP Diversity Plus: SAg Assay for Eselectin Biomarker Activity (AID 2283091); conditions: primary human HUVEC with PBMC; actives raise or lower the signal
Summary of the method: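 Endpoint values derive from bidirectional fitting relative to DMSO, using ELISA-measured E-selectin in a human vascular co-culture (umbilical vein endothelium plus PBMC) sampled 24 h after dosing.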

[7] = read-out: Monokine induced gamma interferon (MIG), CXCL9 (gene 4283); assay: BSK_SAg_MIG: BioMAP Diversity Plus: SAg Assay for Monokine induced gamma interferon (MIG) Biomarker Activity (AID 2283092); conditions: primary human HUVEC with PBMC; actives raise or lower the signal
Summary of the method: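 Values reflect bidirectional fitting of ELISA-measured MIG against DMSO vehicle, taken 24 h after dosing of a co-culture of human umbilical vein endothelial cells and peripheral blood mononuclear cells.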

[8] = read-out: Interleukin-8 (IL8), CXCL8 (gene 3576); assay: BSK_SAg_IL8: BioMAP Diversity Plus: SAg Assay for Interleukin-8 (IL8) Biomarker Activity (AID 2283094); conditions: primary human HUVEC with PBMC; actives raise or lower the signal
Summary of the method: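 ELISA readout of IL-8 from a superantigen-activated endothelial/PBMC primary human co-culture, taken 24 h post-dosing and fitted in both directions against DMSO; parallel SRB total-protein staining flags overt cytotoxicity.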

[9] = BSK_SAg_Proliferation: Cell Proliferation Assessment in the BioMAP Diversity Plus: SAg Assay (AID 2283095); conditions: primary human HUVEC with PBMC;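 further: relative cell number as total protein by SRB absorbance in sub-confluent culture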
Summary of the method: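 Relative cell number in the endothelial cell/PBMC co-culture was quantified at 96 h by SRB staining (0.1% SRB, 10% TCA fixation, read at 560 nm). Curves were fitted in both directions relative to DMSO baseline.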

[10] = BSK_SAg_SRB: Viability Assessment in the BioMAP Diversity Plus: SAg Assay (AID 2283096); conditions: primary human HUVEC with PBMC;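 further: cells read one day after compound addition; hits may be either gain or loss of signal compared with DMSO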
Summary of the method: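 SRB absorbance at 560 nm served as the viability read-out. Cells (HUVEC plus peripheral blood mononuclear cells) were TCA-fixed and stained 24 h post-dosing; activity fitted in both directions against DMSO controls.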

[11] = target: human CYP19A1, CYP19A1 (gene 1588) (UniProt P11511); assay: NVS_ADME_hCYP19A1: NovaScreen (NVS) CYP450-related Enzyme Activity (ADME) Assay for human CYP19A1 (AID 2283098; active means hit-call score of the fitted dose curve at least 0.9, where 1 is the maximum)
Summary of the method: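 Primary testing was in duplicate at a single 10 uM concentration, with actives followed up in concentration-response series. Fluorescence read-out of recombinant enzyme activity at 0.5 h, cell-free. Acetonitrile was the negative-control baseline.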

[12] = target: human CYP1A1, CYP1A1 (gene 1543) (UniProt P04798); assay: NVS_ADME_hCYP1A1: NovaScreen (NVS) CYP450-related Enzyme Activity (ADME) Assay for human CYP1A1 (AID 2283100; active means hit-call score of the fitted dose curve at least 0.9, where 1 is the maximum)
Summary of the method: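 Inhibition of recombinant CYP1A1 turnover was assessed fluorometrically in a biochemical format 1 h after compound exposure. Testing began at 10 uM in duplicate and progressed to concentration series reaching 20 uM, with on-plate positive and negative controls.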

[13] = target: human CYP2D6, CYP2D6 (gene 1565) (UniProt P10635); assay: NVS_ADME_hCYP2D6: NovaScreen (NVS) CYP450-related Enzyme Activity (ADME) Assay for human CYP2D6 (AID 2283107; active means hit-call score of the fitted dose curve at least 0.9, where 1 is the maximum)
Summary of the method: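 Biochemical fluorescence assay, insect-cell-derived enzyme. Read at 1 h; inhibition taken from loss of signal against acetonitrile. Screened at 10 uM in duplicate, with concentration series for actives.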

[14] = BSK_SAg_PBMCCytotoxicity: PBMC Cytotoxicity Assessment in the BioMAP Diversity Plus: SAg Assay (AID 2283093); conditions: primary human HUVEC with PBMC;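 further: PBMC viability measured as Alamar Blue reduction fluorescence at 546/580 nm; fitted both ways against DMSO so a hit may be loss or gain of signal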
Summary of the method: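 Alamar Blue reduction (6 h, ex/em 546/580 nm) read after 90 h culture of PBMC pre-dosed 1 h then stimulated with SEB plus TSST-1, 20 ng/mL each. Gain or loss of signal fitted relative to DMSO.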

Chain of E-selectin (Homo sapiens) (P16581 whole entry, looked up): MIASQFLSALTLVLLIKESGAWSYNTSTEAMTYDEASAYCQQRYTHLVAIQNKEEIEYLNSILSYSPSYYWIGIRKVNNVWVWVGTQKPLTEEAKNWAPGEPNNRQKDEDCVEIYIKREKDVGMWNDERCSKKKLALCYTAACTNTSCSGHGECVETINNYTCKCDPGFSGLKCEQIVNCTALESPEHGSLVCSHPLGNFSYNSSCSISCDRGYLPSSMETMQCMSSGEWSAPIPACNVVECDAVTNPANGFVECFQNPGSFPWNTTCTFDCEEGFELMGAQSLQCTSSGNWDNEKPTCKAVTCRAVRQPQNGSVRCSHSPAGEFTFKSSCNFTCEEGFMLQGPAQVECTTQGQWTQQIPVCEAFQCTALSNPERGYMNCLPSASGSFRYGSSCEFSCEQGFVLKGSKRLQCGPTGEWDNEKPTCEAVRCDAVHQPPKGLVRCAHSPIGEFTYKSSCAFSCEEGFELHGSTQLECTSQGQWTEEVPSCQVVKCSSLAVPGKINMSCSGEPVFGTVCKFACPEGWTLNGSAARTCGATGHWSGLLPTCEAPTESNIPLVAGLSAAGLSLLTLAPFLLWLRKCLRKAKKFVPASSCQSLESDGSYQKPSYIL
Chain of Tumor necrosis factor (Homo sapiens) (P01375 whole entry, looked up): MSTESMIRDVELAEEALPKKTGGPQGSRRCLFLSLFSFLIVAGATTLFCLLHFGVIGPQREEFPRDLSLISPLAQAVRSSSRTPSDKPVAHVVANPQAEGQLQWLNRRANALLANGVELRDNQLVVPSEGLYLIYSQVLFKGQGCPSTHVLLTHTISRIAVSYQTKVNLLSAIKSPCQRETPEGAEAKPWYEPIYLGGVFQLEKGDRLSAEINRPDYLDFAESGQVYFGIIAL
Chain of human CYP19A1, CYP19A1 (gene 1588) (P11511 whole entry, looked up): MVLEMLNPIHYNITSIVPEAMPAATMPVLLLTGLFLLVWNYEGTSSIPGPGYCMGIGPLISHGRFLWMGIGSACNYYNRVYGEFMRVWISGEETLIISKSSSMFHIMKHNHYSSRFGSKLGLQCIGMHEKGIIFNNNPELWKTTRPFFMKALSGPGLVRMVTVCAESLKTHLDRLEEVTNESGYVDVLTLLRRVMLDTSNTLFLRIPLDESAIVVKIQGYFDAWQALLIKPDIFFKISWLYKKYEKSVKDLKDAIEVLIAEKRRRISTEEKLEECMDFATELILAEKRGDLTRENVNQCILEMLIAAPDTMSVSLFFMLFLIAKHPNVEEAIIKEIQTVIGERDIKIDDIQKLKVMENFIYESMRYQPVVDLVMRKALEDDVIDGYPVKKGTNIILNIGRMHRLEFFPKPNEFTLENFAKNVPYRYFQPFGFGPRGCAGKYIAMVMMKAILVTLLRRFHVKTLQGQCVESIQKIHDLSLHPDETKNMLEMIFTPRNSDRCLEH
Chain of human CYP2D6, CYP2D6 (gene 1565) (P10635 whole entry, looked up): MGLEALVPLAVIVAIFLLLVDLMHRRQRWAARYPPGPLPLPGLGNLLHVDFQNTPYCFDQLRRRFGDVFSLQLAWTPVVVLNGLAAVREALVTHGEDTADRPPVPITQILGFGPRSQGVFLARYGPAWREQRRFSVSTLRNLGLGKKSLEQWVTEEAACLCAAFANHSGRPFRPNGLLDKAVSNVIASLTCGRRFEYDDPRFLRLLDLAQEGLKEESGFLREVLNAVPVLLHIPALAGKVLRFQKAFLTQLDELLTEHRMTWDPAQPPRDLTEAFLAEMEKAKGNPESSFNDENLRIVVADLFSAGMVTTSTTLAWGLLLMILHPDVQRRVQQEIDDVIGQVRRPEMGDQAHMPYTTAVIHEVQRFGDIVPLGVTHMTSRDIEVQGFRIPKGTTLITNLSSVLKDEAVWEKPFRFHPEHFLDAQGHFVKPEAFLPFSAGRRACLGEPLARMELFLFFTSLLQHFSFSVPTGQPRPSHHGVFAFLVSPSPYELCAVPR
Chain of human CYP1A1, CYP1A1 (gene 1543) (P04798 whole entry, looked up): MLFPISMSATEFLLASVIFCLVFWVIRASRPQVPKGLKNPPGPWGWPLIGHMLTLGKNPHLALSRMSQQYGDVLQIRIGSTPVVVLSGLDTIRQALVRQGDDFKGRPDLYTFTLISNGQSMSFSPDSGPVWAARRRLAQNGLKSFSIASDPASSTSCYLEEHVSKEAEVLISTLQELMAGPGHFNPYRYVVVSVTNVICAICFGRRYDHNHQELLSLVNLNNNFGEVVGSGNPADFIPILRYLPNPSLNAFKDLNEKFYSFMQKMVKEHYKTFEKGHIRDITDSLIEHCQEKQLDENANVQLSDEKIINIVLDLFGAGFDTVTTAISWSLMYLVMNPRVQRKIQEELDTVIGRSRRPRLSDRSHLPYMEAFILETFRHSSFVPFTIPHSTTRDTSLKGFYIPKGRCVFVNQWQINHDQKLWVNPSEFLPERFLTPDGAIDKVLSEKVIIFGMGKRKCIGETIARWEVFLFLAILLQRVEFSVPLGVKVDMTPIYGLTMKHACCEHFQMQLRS

## Oc1cccc(O)c1
[1]
  outcome: inactive
[2]
  outcome: inactive
[3]
  outcome: inactive
[4]
  outcome: inactive
CD38, CD38 (gene 952)
  outcome: inactive
CD40, CD40 (gene 958)
  outcome: inactive
CD69, CD69 (gene 969)
  outcome: inactive
[5]
  outcome: inactive
[6]
  outcome: inactive
[7]
  outcome: inactive
[8]
  outcome: inactive
[9]
  outcome: inactive
[10]
  outcome: inactive

## COC(=O)CCCCC(=O)OC
[1]
  outcome: inactive
[2]
  outcome: inactive
[3]
  outcome: inactive
[4]
  outcome: inactive
CD38, CD38 (gene 952)
  outcome: inactive
CD40, CD40 (gene 958)
  outcome: inactive
CD69, CD69 (gene 969)
  outcome: inactive
[5]
  outcome: inactive
[6]
  outcome: inactive
[7]
  outcome: inactive
[8]
  outcome: inactive
[9]
  outcome: inactive
[10]
  outcome: inactive

## CC(O)CO (stereo not drawn)
[1]
  outcome: inactive
[2]
  outcome: inactive
[3]
  outcome: inactive
[4]
  outcome: inactive
CD38, CD38 (gene 952)
  outcome: inactive
CD40, CD40 (gene 958)
  outcome: inactive
CD69, CD69 (gene 969)
  outcome: inactive
[5]
  outcome: inactive
[6]
  outcome: inactive
[7]
  outcome: inactive
[8]
  outcome: inactive
[9]
  outcome: inactive
[10]
  outcome: inactive

## Cc1cc(CCN2CCN(c3nsc4ccccc34)CC2)cc2c1NC(=O)CC2(C)C
[1]
  AC50: 15.3 µM (active)
[2]
  AC50: 32.8 µM (active)
[3]
  AC50: 8.98 µM (active)
[4]
  AC50: 26 µM (active)
CD38, CD38 (gene 952)
  AC50: 13.4 µM (active)
CD40, CD40 (gene 958)
  AC50: 14.2 µM (active)
CD69, CD69 (gene 969)
  AC50: 14.4 µM (active)
[5]
  AC50: 11.3 µM (active)
[6]
  AC50: 11.8 µM (active)
[7]
  AC50: 17.3 µM (active)
[8]
  AC50: 20 µM (active)
[9]
  AC50: 8.05 µM (active)
[10]
  AC50: 33.9 µM (active)
[11]
  outcome: inactive
[12]
  outcome: inactive
[13]
  outcome: inactive

## CC(C)(C)c1cccc(C(C)(C)C)c1O
[1]
  outcome: inactive
[2]
  outcome: inactive
[3]
  outcome: inactive
[4]
  outcome: inactive
CD38, CD38 (gene 952)
  outcome: inactive
CD40, CD40 (gene 958)
  outcome: inactive
CD69, CD69 (gene 969)
  outcome: inactive
[5]
  outcome: inactive
[6]
  outcome: inactive
[7]
  outcome: inactive
[8]
  outcome: inactive
[9]
  outcome: inactive
[10]
  outcome: inactive

## O=C(O)c1ccccc1C(c1ccc(O)cc1)c1ccc(O)cc1
[1]
  outcome: inactive
[2]
  outcome: inactive
[3]
  outcome: inactive
[4]
  outcome: inactive
CD38, CD38 (gene 952)
  outcome: inactive
CD40, CD40 (gene 958)
  outcome: inactive
CD69, CD69 (gene 969)
  outcome: inactive
[5]
  outcome: inactive
[6]
  outcome: inactive
[7]
  outcome: inactive
[8]
  outcome: inactive
[9]
  outcome: inactive
[10]
  outcome: inactive
[11]
  outcome: inactive

## CCCCCCCCC(=O)O
[1]
  outcome: inactive
[2]
  outcome: inactive
[3]
  outcome: inactive
[4]
  outcome: inactive
CD38, CD38 (gene 952)
  outcome: inactive
CD40, CD40 (gene 958)
  outcome: inactive
[5]
  outcome: inactive
[6]
  outcome: inactive
[7]
  outcome: inactive
[14]
  outcome: inactive
[8]
  outcome: inactive
[9]
  outcome: inactive
[10]
  outcome: inactive

## ClC1=C(Cl)C(Cl)(Cl)C(Cl)=C1Cl
[1]
  AC50: 9.94 µM (active)
[2]
  AC50: 9.9 µM (active)
[3]
  AC50: 18.4 µM (active)
[4]
  AC50: 9.81 µM (active)
CD38, CD38 (gene 952)
  AC50: 7.55 µM (active)
CD40, CD40 (gene 958)
  AC50: 8.3 µM (active)
CD69, CD69 (gene 969)
  AC50: 8.69 µM (active)
[5]
  AC50: 10.6 µM (active)
[6]
  AC50: 8.69 µM (active)
[7]
  AC50: 13.8 µM (active)
[8]
  AC50: 10.4 µM (active)
[9]
  AC50: 5.78 µM (active)
[10]
  AC50: 9.48 µM (active)
